Source: PubChem BioAssay AID1159580 (chemical genetic matrix, 2015)
Values joined by “and” are separate entries in the source; they are usually repeats but may differ in a detail not shown here. Identical values can stand only once. Screen size: about 5,500 compounds; about 2,000 (36%) were called active. Not shown: some 18% with an inconclusive outcome. Rule as the data show it: active = normalized growth mostly below about 0.91 (no sharp cut-off); inconclusive = no clear call, values can overlap the other calls; inactive = mostly above about 0.92. Some of the results follow.

Experiment: chemical genetic growth profiling, strain panel (AID 1159580);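 also: tested at 20 µM; growth read once vehicle control cultures reached saturation at 30 °C; 1 = growth at the plate median or of vehicle wells; lower values mean less growth of the strain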
Conditions: S. cerevisiae deletion strains, growth OD

Measured: normalized growth

CCN(CC)CCOC(=O)C(Cc1cccc2ccccc12)CC1CCCO1 (stereo not given)
inactive: locus YAL013W, strain DEP1, active compounds read low 1.03 | locus YAL021C, strain ccr4, active compounds read low 1 | locus YAL026C, strain drs2, active compounds read low 1.01 | locus YAL030W, strain snc1, active compounds read low 0.998 | locus YBL061C, strain skt5, active compounds read low 1.01 | locus YBR009C, strain hhf1, active compounds read low 1.01 | locus YBR021W, strain FUR4, active compounds read low 1.02 | locus YBR023C, strain chs3, active compounds read low 1.01 | locus YBR171W, strain sec66, active compounds read low 1.02 | locus YBR229C, strain ROT2, active compounds read low 1 | locus YBR231C, strain swc5, active compounds read low 0.995 | locus YBR279W, strain paf1, active compounds read low 1.01 | locus YCL011C, strain gbp2, active compounds read low 1.01 | locus YCL016C, strain dcc1, active compounds read low 1.01 | locus YCL029C, strain bik1, active compounds read low 1.01 | locus YCL061C, strain MRC1, active compounds read low 1.01 | locus YCL069W, strain vba3, active compounds read low 1.01 | locus YCR088W, strain abp1, active compounds read low 1 | locus YDL005C, strain med2, active compounds read low 1.01 | locus YDL035C, strain GPR1, active compounds read low 1.02 | locus YDL040C, strain nat1, active compounds read low 1.01 | locus YDL074C, strain BRE1, active compounds read low 1.02 | locus YDL101C, strain DUN1, active compounds read low 1 | locus YDL134C, strain PPH21, active compounds read low 1.01 | locus YDL185W, strain tfp1, active compounds read low 1.01 | locus YDL192W, strain arf1, active compounds read low 1.01 | locus YDR001C, strain nth1, active compounds read low 1.01 | locus YDR069C, strain doa4, active compounds read low 1.02 | locus YDR101C, strain arx1, active compounds read low 1.02 | locus YDR137W, strain rgp1, active compounds read low 1.07 | locus YDR159W, strain sac3, active compounds read low 1.02 | locus YDR162C, strain NBP2, active compounds read low 1.02 | locus YDR195W, strain ref2 0.996 | locus YDR297W, strain sur2, active compounds read low 1.01 | locus YDR318W, strain mcm21, active compounds read low 1 | locus YDR334W, strain swr1, active compounds read low 1.01 | locus YDR335W, strain msn5, active compounds read low 1.01 | locus YDR388W, active compounds read low 1.01 | locus YDR392W, strain spt3, active compounds read low 1.01 | locus YDR502C, strain sam2, active compounds read low 1.01 | locus YEL003W, strain gim4, active compounds read low 1.01 | locus YEL037C, strain rad23, active compounds read low 1.01 | locus YEL061C, strain CIN8 (second series), active compounds read low 1.01 | locus YEL061C, strain CIN8, active compounds read low 1.01 | locus YER015W, strain faa2, active compounds read low 1.01 | locus YER016W, strain bim1, active compounds read low 1.01 | locus YER110C, active compounds read low 0.99 | locus YER111C, strain swi4, active compounds read low 1.01 | locus YER155C, strain BEM2 (second series), active compounds read low 1.01 | locus YER155C, strain BEM2, active compounds read low 1 | locus YER167W, strain BCK2, active compounds read low 1.01 | locus YFR010W, strain ubp6, active compounds read low 1.02 | locus YGL078C, strain dbp3, active compounds read low 1.02 | locus YGL086W, strain mad1, active compounds read low 1.01 | locus YGL167C, strain pmr1, active compounds read low 1.01 | locus YGL173C, strain kem1, active compounds read low 1.01 | locus YGL227W, strain vid30, active compounds read low 1 | locus YGL240W, strain doc1, active compounds read low 1.01 | locus YGL248W, strain PDE1, active compounds read low 1.01 | locus YGL253W, strain hxk2, active compounds read low 1.01 | locus YGR078C, strain PAC10, active compounds read low 1.03 | locus YGR135W, strain pre9, active compounds read low 0.998 | locus YGR252W, strain gcn5, active compounds read low 1.02 | locus YHR013C, strain ard1, active compounds read low 1.01 | locus YHR027C, strain rpn1, active compounds read low 1.01 | locus YHR030C, strain SLT2, active compounds read low 1.01 and 0.997 | locus YHR079C, strain IRE1 (second series), active compounds read low 1 | locus YHR079C, strain IRE1, active compounds read low 0.985 | locus YHR094C, strain hxt1, active compounds read low 0.997 | locus YHR129C, strain ARP1, active compounds read low 1.01 | locus YHR142W, strain chs7, active compounds read low 1.02 | locus YHR200W, strain rpn10, active compounds read low 1.01 | locus YIL066C, strain RNR3, active compounds read low 1.03 | locus YIL073C, strain SPO22, active compounds read low 1.08 | locus YIL125W, strain kgd1, active compounds read low 1 | locus YIR030C, strain dcg1, active compounds read low 1.01 | locus YJL092W, strain hpr5, active compounds read low 1.01 | locus YJL095W, strain BCK1 (second series), active compounds read low 1 | locus YJL095W, strain BCK1, active compounds read low 1.03 and 0.993 | locus YJL115W, strain asf1, active compounds read low 1 | locus YJL129C, strain trk1, active compounds read low 0.998 | locus YJL134W, strain LCB3, active compounds read low 1 | locus YJL154C, strain vps35, active compounds read low 1.01 | locus YJL164C, strain tpk1, active compounds read low 1.01 | locus YJL166W, strain qcr8, active compounds read low 1 | locus YJL168C, strain set2, active compounds read low 0.998 | locus YJL187C, strain SWE1 (second series), active compounds read low 1.02 | locus YJL187C, strain SWE1, active compounds read low 1.01 | locus YJR043C, strain POL32, active compounds read low 1.02 | locus YJR066W, strain TOR1, active compounds read low 0.95 | locus YKL009W, strain mrt4, active compounds read low 0.989 | locus YKL068W, active compounds read low 1 | locus YKL085W, strain MDH1 (second series), active compounds read low 1 | locus YKL085W, strain MDH1, active compounds read low 1 | locus YKL160W, strain elf1, active compounds read low 1 | locus YKR001C, strain vps1, active compounds read low 1.01 | locus YKR026C, strain gcn3, active compounds read low 1.01 | locus YKR091W, strain srl3, active compounds read low 1 | locus YLL001W, strain dnm1, active compounds read low 0.999 | locus YLL026W, active compounds read low 1 | locus YLL041C, strain sdh2, active compounds read low 1.01 | locus YLR027C, strain aat2, active compounds read low 1.01 | locus YLR039C, strain RIC1, active compounds read low 1.11 | locus YLR058C, strain SHM2, active compounds read low 1.01 | locus YLR102C, strain apc9, active compounds read low 0.992 | locus YLR113W, strain HOG1, active compounds read low 0.986 | locus YLR221C, strain rsa3, active compounds read low 1.01 | locus YLR258W, strain gsy2, active compounds read low 1 | locus YLR262C, strain YPT6 (second series), active compounds read low 1.03 | locus YLR262C, strain YPT6, active compounds read low 1.06 | locus YLR268W, strain sec22, active compounds read low 1.02 | locus YLR320W, strain mms22, active compounds read low 1.03 | locus YLR330W, strain CHS5, active compounds read low 1.01 | locus YLR342W, strain FKS1 (second series), active compounds read low 1.02 | locus YLR342W, strain FKS1, active compounds read low 1.01 | locus YLR357W, strain rsc2, active compounds read low 0.998 | locus YLR370C, strain arc18, active compounds read low 1.01 | locus YLR371W, strain rom2, active compounds read low 1.01 | locus YLR384C, strain iki3, active compounds read low 1.02 | locus YLR418C, strain cdc73, active compounds read low 1.02 | locus YML016C, strain PPZ1, active compounds read low 1 | locus YML032C, strain rad52, active compounds read low 1.01 | locus YML120C, strain ndi1, active compounds read low 1 | locus YML124C, strain tub3, active compounds read low 1 | locus YMR058W, strain fet3, active compounds read low 1.01 | locus YMR078C, strain ctf18, active compounds read low 1.02 | locus YMR125W, strain sto1, active compounds read low 1.01 | locus YMR129W, active compounds read low 1.01 | locus YMR205C, strain PFK2, active compounds read low 1.02 | locus YMR223W, strain ubp8, active compounds read low 1.02 | locus YMR231W, strain pep5, active compounds read low 1.02 | locus YMR307W, strain GAS1, active compounds read low 0.965 | locus YNL067W, strain RPL9B, active compounds read low 1.03 | locus YNL071W, strain lat1, active compounds read low 1.01 | locus YNL153C, strain GIM3, active compounds read low 1.03 | locus YNL183C, strain NPR1, active compounds read low 0.939 | locus YNL209W, strain ssb2, active compounds read low 1.02 | locus YNL233W, strain BNI4, active compounds read low 1.03 | locus YNL248C, strain rpa49, active compounds read low 1.01 | locus YNL250W, strain rad50, active compounds read low 1.01 | locus YNL271C, strain bni1, active compounds read low 0.998 | locus YNL298W, strain CLA4, active compounds read low 0.998 | locus YNL307C, strain MCK1, active compounds read low 1.02 | locus YNL322C, strain KRE1 (second series), active compounds read low 0.996 | locus YNR049C, strain mso1, active compounds read low 0.997 | locus YNR052C, strain pop2, active compounds read low 0.993 | locus YOL006C, strain TOP1, active compounds read low 1.14 | locus YOL012C, strain htz1 0.825 | locus YOL147C, strain pex11, active compounds read low 1 | locus YOR001W, strain rrp6, active compounds read low 1.01 | locus YOR061W, strain CKA2, active compounds read low 1.01 | locus YOR069W, strain VPS5, active compounds read low 1 | locus YOR070C, strain gyp1, active compounds read low 1 | locus YOR080W, strain dia2, active compounds read low 1 | locus YOR083W, strain WHI5, active compounds read low 1.01 | locus YOR106W, strain vam3, active compounds read low 0.998 | locus YOR136W, strain idh2, active compounds read low 1.01 | locus YOR144C, strain elg1, active compounds read low 1 | locus YOR184W, strain ser1, active compounds read low 1.01 | locus YOR231W, strain MKK1, active compounds read low 0.978 | locus YOR265W, strain rbl2, active compounds read low 1 | locus YOR270C, strain vph1, active compounds read low 1.03 | locus YOR290C, strain snf2, active compounds read low 1 | locus YOR316C, strain cot1, active compounds read low 1.01 | locus YPL051W, strain arl3, active compounds read low 1 | locus YPL055C, strain LGE1, active compounds read low 1.02 | locus YPL078C, strain atp4, active compounds read low 1.01 | locus YPL106C, strain sse1, active compounds read low 1.01 | locus YPL240C, strain hsp82, active compounds read low 1 | locus YPL256C, strain CLN2, active compounds read low 0.964 | locus YPR119W, strain clb2, active compounds read low 0.996 | locus YPR141C, strain kar3, active compounds read low 1.01 | locus YPR163C, strain tif3, active compounds read low 1.01 | locus YPR167C, strain met16, active compounds read low 1 | strain wtn01, active compounds read low 1
